From PubChem
PLK1 PBD block = PLK1 (human) polo-box domain binding inhibition. Plk1 PBD binding of FITC phosphopeptide, fluorescence polarization. Potency, µM, most hits filed as inhibitors. actives 2.8% (n = 360,000). AID 720504; also: series mostly up to about 57 µM; nearly all actives have a fitted effect of over 65% in size
KAT2A inh = inhibitors of human GCN5L2 histone acetyltransferase. Q92830. GCN5L2 HAT assay, ThioGlo1 CoA-SH fluorescence. Potency, µM (titrated, usually from 58.9 µM), actives largely listed as inhibitors. actives 0.21% (n = 390,000). AID 504327
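ThioGlo1-coupled HAT assay: 20nM GCN5L2, 70uM acetyl-CoA, 75uM H3(1-25) peptide, pH 7.5. Fluorescence read at 340/540nm at start and after 20 min at room temperature.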
VDR inh = blocks the human vitamin D receptor | actives 0.93% (n = 400,000) | VDR-SRC2-3 peptide fluorescence polarization, 2 h | Potency, µM, actives largely listed as inhibitors | P11473
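Two reagent solutions held at 4 deg C in the dark were dispensed, compounds pinned at 23 nl, and the mixture incubated 2 h at room temperature. Read-out: fluorescence polarization of VDR–SRC2-3 peptide binding.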
USP1 inh = blocks the human USP1/UAF1 deubiquitinase complex | O94782 | recombinant USP1/UAF1, Ub-Rhodamine cleavage fluorescence | Potency, µM (series often up to 57.1 µM), hits mostly inhibitors | actives 0.23% (n = 390,000); also: nearly all actives have a fitted effect of over 60% in size
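USP1/UAF1 complex at 1 nM was preincubated with compound for 15 min at room temperature, then Ub-Rho substrate (150nM final) was added. Fluorescence (480/540 nm) was read kinetically, 6 reads every 60 seconds.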
PTAP TSG101 blk = blocks PTAP/TSG101 interaction to inhibit HIV-1 budding. Fluorescence polarization, FITC-PTAP peptide / Tsg101 binding. Potency, µM (series often up to 115 µM), most hits filed as inhibitors. 340,000 tested, under 10 active. AID 493005; active = well fitted inhibition curve with a large enough effect in the main read-out, with a control signal flat, not every such curve was filed as active; inconclusive = small, poorly fitted or top-dose-only effect, or effect the other way, or a change in a side signal; inactive = no such curve, though single readings can be large or run the other way
Target sequence (Q99816 whole entry, looked up): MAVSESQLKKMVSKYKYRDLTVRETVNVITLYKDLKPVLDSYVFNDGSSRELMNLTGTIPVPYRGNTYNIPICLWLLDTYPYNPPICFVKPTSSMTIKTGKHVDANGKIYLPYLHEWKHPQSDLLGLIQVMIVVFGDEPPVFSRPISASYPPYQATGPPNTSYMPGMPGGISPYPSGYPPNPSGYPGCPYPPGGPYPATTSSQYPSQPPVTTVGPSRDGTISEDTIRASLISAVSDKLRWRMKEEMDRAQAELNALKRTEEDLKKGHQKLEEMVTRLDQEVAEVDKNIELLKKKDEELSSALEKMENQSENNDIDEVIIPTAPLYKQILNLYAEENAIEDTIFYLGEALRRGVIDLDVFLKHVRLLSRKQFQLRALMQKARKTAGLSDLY
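Fluorescence polarization binding of Tsg101 binding domain (10 uM final) to FITC-labeled PTAP peptide (50 nM final) in HEPES pH 7.5 buffer with NaCl, Tween 20, EDTA, TCEP. Compounds added before peptide; binding 20 min at RT.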
Each line names hits and unclear results; the compound was inactive in the other large screens. Only some compounds are listed: those with a hit (about 3% of all), similar ones and a draw of the others. Unless noted, calls follow the shape of the dose curve; as a rule, active = well fitted curve in the direction sought with a large enough effect; inconclusive = small, poorly fitted or top-dose-only effect, or another doubt; inactive = no such curve, though single readings can be large; an effect the other way counts as inactive or inconclusive.

Cc1ccc(C)c(CSc2cn(CC(=O)N3CCCC3)c3ccccc23)c1	none (no result: PLK1 PBD block, PTAP TSG101 blk)
O=C(N/N=C/c1ccccc1Cl)c1nc2ccc([N+](=O)[O-])cc2c(=O)[nH]1	PLK1 PBD block 24µM, VDR inh inconclusive
COCCn1c(C)cc(C(=O)CSc2nc3ccccc3c(=O)[nH]2)c1C	none
CCCCc1nn2c(=O)cc(COC(=O)c3ccccc3NC(=O)C3CCCCC3)nc2s1	none (no result: PLK1 PBD block, PTAP TSG101 blk)
COC(=O)/C(=C\c1ccc([N+](=O)[O-])o1)NC(=O)c1ccccc1	none
Cc1cc([N+](=O)[O-])c2[nH]c(C(=O)N/N=C/c3ccccc3C(=O)O)c(-c3ccccc3)c2c1	PLK1 PBD block 30µM, USP1 inh inconclusive
Clc1ccccc1-c1cc(NCc2ccccc2)ncn1	KAT2A inh inconclusive, VDR inh 45µM (no result: PLK1 PBD block, USP1 inh, PTAP TSG101 blk)
CC(C)N1CC=C2C(C#N)=C(N)C(C#N)(C#N)C(c3ccccc3)C2C1 (stereo unspecified)	PLK1 PBD block inconclusive, USP1 inh inconclusive
CCc1sc(Nc2cccc(C)c2C)nc1-c1cc2cccc(OC)c2oc1=O	none (no result: PLK1 PBD block, PTAP TSG101 blk)
CCNC(=O)c1ccccc1-c1nc(-c2ccccc2Cl)no1	PLK1 PBD block 12µM
O=C1/C(=C/c2ccc(O)cc2)COc2ccccc21	VDR inh inconclusive
O=c1cc(CN2CCCCC2)c2ccccc2o1	none (no result: KAT2A inh, VDR inh, USP1 inh, PTAP TSG101 blk)
Cc1c(Br)c([N+](=O)[O-])nn1CCCC(=O)Nc1sc2c(c1C#N)CCC2	PLK1 PBD block 5.3µM, VDR inh inconclusive
COc1cccc(C(c2nnnn2CCc2ccccc2)N2CCN(c3ccccc3)CC2)c1OC (stereo unspecified)	PLK1 PBD block 30µM
COc1ccc(NC(=O)C2CCN(C(=O)c3ccccc3)CC2)c(OC)c1	none
Cc1ccc(C(=O)NCCCc2ccccc2)s1	none
COc1ccc2cc3cc(C(=O)N4CC(C)CC(C)C4)oc3nc2c1 (stereo unspecified)	none
O=C(C[n+]1ccc2ccccc2c1)c1cccc2ccccc12	PLK1 PBD block 24µM
CCC12CCCN3CCc4c(n(c5ccccc45)C(O)(C(=O)OC)C1)C32 (stereo unspecified)	VDR inh inconclusive, USP1 inh inconclusive
CC(C)C[C@@H]1CC2=C(C(=O)OC(C)(C)O2)[C@H](c2ccc(Cl)cc2)O1	none (no result: KAT2A inh, VDR inh, USP1 inh, PTAP TSG101 blk)
O=C1Nc2ccccc2C1=Nc1ccc(Cl)cc1	VDR inh inconclusive
CC(=O)OCC1=C(C(=O)O)N2C(=O)C(NC(=O)c3ccc(COc4c(C)cccc4Cl)o3)C2SC1 (stereo unspecified)	KAT2A inh inconclusive, VDR inh 16µM
CCN(CC)CCOc1nc(C)nc2c1oc1ccccc12	PLK1 PBD block 27µM
COc1ccc2[nH]cc(CCNc3ccnc(-c4cccnc4)n3)c2c1	none (no result: PLK1 PBD block, USP1 inh, PTAP TSG101 blk)
COc1ccccc1NC(=O)C(C/C=C(/C)Cl)C(C)=O (stereo unspecified)	PLK1 PBD block 30µM
COc1ccc(-n2nnc3c(SC(C(C)=O)C(=O)N(C)C)ncnc32)cc1 (stereo unspecified)	PLK1 PBD block 24µM, VDR inh 7.1µM
O=C1CCCc2[nH]c(-c3ccccc3)nc21	none
N=C1C(c2ccccc2)=C(O)CN1CCO	PLK1 PBD block 23.8µM
COc1ccccc1CNC(=O)CN1C(=O)CSc2ccc(S(=O)(=O)N3CCCCC3)cc21	none (no result: PLK1 PBD block, PTAP TSG101 blk)
CCNC(=O)C1(C)CCN(Cc2cccc(C(F)(F)F)c2)C1 (stereo unspecified)	none (no result: KAT2A inh, VDR inh, USP1 inh, PTAP TSG101 blk)
CC1CCCC(NC(=O)COC(=O)CCC(=O)c2ccc(F)cc2)C1C (stereo unspecified)	none
Nc1ccc2nc(-c3ccc(-c4nc5ccc(N)cc5[nH]4)cc3)[nH]c2c1	none
Cc1ccccc1OCC(=O)NN1Cc2ccccc2C1=N	PLK1 PBD block 26.7µM
CCCC(=O)C1=C(c2ccccc2)C(C#N)(C#N)C(C#N)=C1N	PLK1 PBD block 7.5µM, VDR inh inconclusive
O=C(O)CCC(=O)Nc1ccccc1Oc1ccccc1	PLK1 PBD block 27µM, VDR inh 79µM
